Our source for the outcome and AC50 values is PubChem BioAssay (EPA / NIEHS).

Active and inactive are the calls of the source. Rule for the calls: active = hit-call score of the fitted dose curve at least 0.9, where 1 is the maximum; inactive = score below 0.9.

Read-out in the assay: Monocyte Chemoattractant Protein-1 (MCP1), CCL2 (gene 6347)
Put plainly: BSK_CASM3C_MCP1: BioMAP Diversity Plus: CASM3C Assay for Monocyte Chemoattractant Protein-1 (MCP1) Biomarker Activity (AID 2283046).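 Note: MCP-1 level quantified by ELISA 24 h after dosing.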 As to conditions: primary human coronary artery smooth muscle cells; actives raise or lower the signal.
Turning to `COCCOC[C@H](CC1(C(=O)NC2CCC(C(=O)O)CC2)CCCC1)C(=O)Oc1ccc2c(c1)CCC2` (some centres undefined), the outcome was inactive.
Broadly, the AC50 is the concentration at which the activity in the assay is half-maximal. For `COc1cc(-c2nc(NC(=O)c3cc4cc(C)cc(C)c4n3CC(=O)O)sc2CCC2CCCCC2)c(OC)cc1Cl`, the AC50 is 8.09 µM (active).
In the case of `NCC1(Cc2noc(=O)[nH]2)CCCCC1`, the result was inactive.
On to `CCCCC(CC)COC(=O)CC(C(=O)OCC(CC)CCCC)S(=O)(=O)O` (centres undefined), for which the result was inactive.
Consider `CCOC(=O)CCC(=O)OCC`, for which the outcome was inactive.
As for `Nc1ccc(S(=O)(=O)c2ccc(N)cc2)cc1`, the outcome was inactive.
In the case of `CC(C)c1ccc(C(=O)N=C(N)N)cc1S(C)(=O)=O`, the result was inactive.
On to `CCCCCCOCCO`, for which the result was inactive.
Same read-out and setting: the same measure for `CC(CO)OC(C)CO` (centres undefined) (tested in a mixture with another compound): “inactive”; for `COc1cc(C=O)ccc1O`: “inactive”.
Consider `c1cc(-c2ccncc2)ccn1`, for which the result was inactive.
For `CCNc1cccc(C)c1`, the result was inactive.
In the case of `CN1CCN(Cc2cc(-c3ccc4[nH]c(=O)oc4c3)co2)[C@@H](c2ccc(F)cc2)C1`, the AC50 was 0.736 µM (active).
For the molecule `Cc1nc(-c2ccc3c(c2)CCN(CCC2CCC(NC(=O)/C=C/c4ccc(F)cc4)CC2)CC3)no1` (centres undefined), the AC50 was 13.8 µM (active).
In the case of `O=c1c(O)c(-c2ccc(O)c(O)c2)oc2cc(O)cc(O)c12`, the AC50 is 9.09 µM (active).
For `CN[C@H]1CC[C@@H](c2ccc(Cl)c(Cl)c2)c2ccc(S(N)(=O)=O)cc21`, the AC50 is 30.4 µM (active).
On to `CCCCN(CCCC)CCCC`, for which the outcome was inactive.
In the case of `COC(=O)c1ccc(O)cc1`, the result was inactive.
For `CC1=C(/C=C/C(C)=C/C=C/C(C)=C/CO)C(C)(C)CCC1`, the outcome was inactive.
For `CNC(=O)[C@H]1O[C@@H](n2cnc3c(NCc4cc(Cl)ccc4OCc4cc(C)no4)ncnc32)[C@H](O)[C@@H]1N`, the outcome was inactive.
Regarding `Cc1cc(=O)[nH]c(=S)[nH]1`, the result was inactive.
`CCCCc1ccc2c(n1)[C@@H](c1ccc(OC)cc1C[C@H](C)C(=O)O)[C@H](C(=O)O)[C@H]2c1ccc2c(c1)OCO2`: the result was inactive.
On to `FC(F)(F)C(F)(F)C(F)(F)C(F)(F)C(F)(F)C(F)(F)CCI`, for which the outcome was inactive.
On to `C=CCOC(=O)c1ccccc1C(=O)OCC=C`, for which the result was inactive.
Take `O=[N+]([O-])C(CO)(CO)CO`: the result was inactive.
Take `Oc1ccc2ccccc2c1N=Nc1ccccc1`: the result was inactive.
For `O=C(N[C@@H](Cc1ccccc1)[C@@H](O)C(=O)N1C[C@@H](O)[C@@H](O)C1)c1cc2cc(Cl)ccc2[nH]1`, the result was inactive.
In the case of `CCCCCCCCCCCCCCCC`, the result was inactive.
Still for that read-out and setting: the same measure for `CCCCCCCCCCC`: “inactive”.
